Seven compounds from PubChem BioAssay (NCI) can be followed below.

Experiment in all cases: NCI-60 one-dose screen, 48 h (100 = growth as untreated, 0 = no growth, -100 = all killed)
One assay concerns SK-MEL-2 melanoma. Conditions: 10 µM unless noted.
In the next assay the test system is EKVX NSCLC. To be noted: 10 µM unless noted.
The test system of a further assay is SN12C renal. To be noted: 10 µM unless noted.
The test system of the next assay is TK-10 renal. To be noted: 10 µM unless noted.
The test system of a further assay is A498 renal. To be noted: 10 µM unless noted.
Another assay deals with CCRF-CEM leukemia. Conditions: 10 µM unless noted.
The subject of a further assay is MOLT-4 leukemia. Conditions: 10 µM unless noted.
Another assay concerns SR leukemia. Conditions: 10 µM unless noted.
For a further assay, the system named is RPMI-8226 leukemia. To be noted: 10 µM unless noted.
The test system of the next assay is OVCAR-8 ovarian. To be noted: 10 µM unless noted.
A further assay concerns OVCAR-5 ovarian. Conditions: 10 µM unless noted.
Another assay has as its system OVCAR-4 ovarian. Conditions: 10 µM unless noted.
The test system of the next assay is SK-OV-3 ovarian. To be noted: 10 µM unless noted.
In the next assay the test system is IGROV1 ovarian. To be noted: 10 µM unless noted.
In the next assay the test system is OVCAR-3 ovarian. Conditions: 10 µM unless noted.
The next assay concerns HS 578T breast. Conditions: 10 µM unless noted.
A further assay has as its system NCI/ADR-RES ovarian. To be noted: 10 µM unless noted.
The test system of another assay is ACHN renal. Conditions: 10 µM unless noted.
The subject of another assay is CAKI-1 renal. Conditions: 10 µM.

The panel holds about 83,000 compounds, 20% with a hit somewhere; the sample as a whole holds those more often.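 Values shown are percent growth following 48 h exposure of cells in 96-well plates to a single concentration of compound; below 10 was considered active.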 Unmarked numbers belong to inactive results. Activity calls are given as the source filed them.

For the compound `O=C(O)c1ccc(-n2cc(/C=N/Nc3ccccc3F)c(-c3ccc(O)cc3)n2)cc1`, the growth in the assay with SK-MEL-2 melanoma is 91.5%; in the assay on EKVX NSCLC, 69.9%; in the assay on SN12C renal, 103%; with TK-10 renal, 102%; in the assay with A498 renal, 72.5%; in the assay with CCRF-CEM leukemia it was 41.5%. For the same compound, the growth in the assay on MOLT-4 leukemia is 39.1%; in the assay on SR leukemia it was 73.6%; in the assay with RPMI-8226 leukemia, 59.1%; in the assay on OVCAR-8 ovarian, 88.4%; in the assay on OVCAR-5 ovarian, 80.9%; with OVCAR-4 ovarian, 94.8%. For the same compound, the growth in the assay with SK-OV-3 ovarian is 102%; with IGROV1 ovarian, 81%; with OVCAR-3 ovarian, 82.7%; in the assay with HS 578T breast, 92.4%; in the assay with NCI/ADR-RES ovarian it was 80%.
Turning to `O=C(Nc1ccc(-n2ccc3c(NC(=O)c4ccccc4)ncnc32)cc1)Nc1ccc(Cl)c(Cl)c1`, the growth is 11.7% in the assay with SK-MEL-2 melanoma; 27.3% in the assay with EKVX NSCLC; 15.8% with SN12C renal; 27.8% in the assay with ACHN renal; 30.8% in the assay on CAKI-1 renal; 90.5% in the assay with A498 renal. For the same compound, the growth is -10.2% (active) in the assay with CCRF-CEM leukemia; 28.7% in the assay on MOLT-4 leukemia; -6.07% (active) in the assay on SR leukemia; -1.3% (active) in the assay on RPMI-8226 leukemia; 0.377% (active) in the assay on OVCAR-8 ovarian; 39.6% in the assay on OVCAR-5 ovarian. The growth is -74.1% (active) in the assay with OVCAR-4 ovarian; 67.9% in the assay with SK-OV-3 ovarian; -2.23% (active) in the assay on IGROV1 ovarian; -67.1% (active) in the assay with OVCAR-3 ovarian; 53.2% with NCI/ADR-RES ovarian.
As for `CCNc1ncnc2n[nH]nc12`, the growth with SK-MEL-2 melanoma was 104%; with EKVX NSCLC it was 94.7%; in the assay on SN12C renal, 102%; in the assay on TK-10 renal, 91.9%; in the assay on A498 renal it was 102%; in the assay on CCRF-CEM leukemia, 87.5%. Moreover, the growth was 100% in the assay with MOLT-4 leukemia; 94% in the assay on SR leukemia; 95.5% with RPMI-8226 leukemia; 99.6% in the assay with OVCAR-8 ovarian; 103% with OVCAR-5 ovarian; 94.7% in the assay on OVCAR-4 ovarian. The growth with SK-OV-3 ovarian was 101%; in the assay on IGROV1 ovarian, 111%; in the assay with OVCAR-3 ovarian, 106%; with HS 578T breast it was 103%; in the assay with NCI/ADR-RES ovarian, 108%.
For the compound `CCCC(=O)Oc1ccc(/C(=C(\C)c2ccc(OC)cc2)c2ccc(OCCN3CCCCC3)cc2)cc1`, the growth with SK-MEL-2 melanoma was 80.9%; with EKVX NSCLC, 89.1%; with SN12C renal, 84.8%; with ACHN renal, 91.8%; with A498 renal, 80.7%; with CCRF-CEM leukemia, 83.3%. The growth in the assay on MOLT-4 leukemia is 72.5%; in the assay on SR leukemia, -14.9% (active); with RPMI-8226 leukemia, 56.9%; in the assay on OVCAR-8 ovarian, 90.4%; with OVCAR-5 ovarian it was 86.4%; in the assay on OVCAR-4 ovarian it was 75%. In addition, the growth was 79.9% in the assay on SK-OV-3 ovarian; 89.9% with IGROV1 ovarian; 89.4% in the assay on OVCAR-3 ovarian; 84.3% in the assay on HS 578T breast; 75.6% in the assay on NCI/ADR-RES ovarian.
For `CCN(CC)CCN1C(=O)c2c(c3c4ccccc4[nH]c3c3[nH]c4ccccc4c23)C1=O`, the growth was 101% in the assay on SK-MEL-2 melanoma; 80.3% with EKVX NSCLC; 79.1% in the assay on SN12C renal; 62% in the assay with ACHN renal; 87.9% in the assay on CAKI-1 renal; 67.7% with A498 renal. The growth in the assay with CCRF-CEM leukemia is 78.8%; in the assay with MOLT-4 leukemia it was 34.8%; in the assay on SR leukemia, 4.92% (active); with RPMI-8226 leukemia, 74.9%; in the assay on OVCAR-8 ovarian, 78.5%; in the assay with OVCAR-5 ovarian, 88.7%. In addition, the growth was 72% with OVCAR-4 ovarian; 83.1% in the assay on SK-OV-3 ovarian; 83.3% in the assay on IGROV1 ovarian; 95.4% in the assay with OVCAR-3 ovarian; 86.7% in the assay on HS 578T breast; 71.3% in the assay on NCI/ADR-RES ovarian.
For the compound `CCc1c(C)c2cc3c(c(C)c2oc1=O)OCC(=O)N3`, the growth was 77.5% in the assay with SK-MEL-2 melanoma; 35.9% in the assay with EKVX NSCLC; 72.9% in the assay on SN12C renal; 15.1% in the assay with TK-10 renal; 43.6% in the assay on A498 renal; 84.3% in the assay with CCRF-CEM leukemia. Besides, the growth in the assay with MOLT-4 leukemia is 80.7%; in the assay on SR leukemia, 4.96% (active); in the assay on RPMI-8226 leukemia, 90.9%; in the assay with OVCAR-8 ovarian, 74.6%; in the assay on OVCAR-5 ovarian it was 77.9%; with OVCAR-4 ovarian, 79.5%. The growth was 78.6% with SK-OV-3 ovarian; 51.7% with IGROV1 ovarian; 73.8% in the assay with OVCAR-3 ovarian; 59.5% with HS 578T breast; 75.1% in the assay on NCI/ADR-RES ovarian.
With `NC(=S)NNC1CCCCC1`, the growth with SK-MEL-2 melanoma is 97.3%; with EKVX NSCLC it was 89.9%; in the assay with SN12C renal, 95.7%; in the assay on TK-10 renal it was 97.2%; in the assay with A498 renal, 100%; in the assay on CCRF-CEM leukemia, 84.9%. The growth was 70.9% with MOLT-4 leukemia; 99.1% in the assay with SR leukemia; 93.9% with RPMI-8226 leukemia; 91.2% in the assay on OVCAR-8 ovarian; 102% in the assay on OVCAR-5 ovarian; 91.1% in the assay on OVCAR-4 ovarian. Further, the growth with SK-OV-3 ovarian was 93.3%; in the assay on IGROV1 ovarian it was 96.4%; in the assay with HS 578T breast, 101%; in the assay on NCI/ADR-RES ovarian, 101%.
